Screening results: PubChem, National Center for Advancing Translational Sciences (NCATS)
GLP1R ag: activates the human GLP-1 receptor | P43220 | HEK293 GLP-1R CRE-luciferase, luminescence, 4-6 h; cells express a hypersensitive GLP-1R form | Potency, µM (doses to about 45.6 µM), inactives show top-dose activation, hits mostly activators | 0.007% of 380,000 active | AID 624172; also: potency is read from the fitted curve at half-maximal effect; % of control where 0% means no effect
Target sequence (P43220 whole entry, looked up): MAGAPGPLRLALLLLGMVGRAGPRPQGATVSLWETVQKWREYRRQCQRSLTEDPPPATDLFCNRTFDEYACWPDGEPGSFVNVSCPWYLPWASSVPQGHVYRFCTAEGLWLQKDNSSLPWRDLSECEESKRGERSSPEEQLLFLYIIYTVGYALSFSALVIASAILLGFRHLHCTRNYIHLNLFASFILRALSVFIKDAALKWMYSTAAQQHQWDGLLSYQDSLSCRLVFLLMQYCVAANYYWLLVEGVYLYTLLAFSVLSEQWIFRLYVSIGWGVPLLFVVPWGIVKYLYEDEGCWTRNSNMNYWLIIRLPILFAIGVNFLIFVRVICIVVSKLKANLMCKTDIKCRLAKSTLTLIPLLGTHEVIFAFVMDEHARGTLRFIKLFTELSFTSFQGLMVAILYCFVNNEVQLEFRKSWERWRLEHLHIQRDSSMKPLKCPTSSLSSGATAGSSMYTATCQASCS
ClpP mod: qHTS Assay for Activators of ClpP; ATP-dependent Clp protease proteolytic subunit (Bacillus subtilis (strain 168)), P80244; purified B. subtilis ClpP, FRET peptide cleavage, 20 min; Potency, µM (series often up to 57.5 µM), for inactives: at the top dose activity change, negative = active; 1.9% of 340,000 active; AID 651965, 2013; active = well fitted falling curve with a large enough effect; inconclusive = small, poorly fitted or top-dose-only effect; inactive = no such curve, though single readings can be large or run the other way; also: potency is read from the fitted curve at half-maximal effect; the source files actives as falling curves though it sought activators and does not explain the sign; nearly all actives have a fitted effect of over 65% in size
Target sequence (P80244 whole entry, looked up): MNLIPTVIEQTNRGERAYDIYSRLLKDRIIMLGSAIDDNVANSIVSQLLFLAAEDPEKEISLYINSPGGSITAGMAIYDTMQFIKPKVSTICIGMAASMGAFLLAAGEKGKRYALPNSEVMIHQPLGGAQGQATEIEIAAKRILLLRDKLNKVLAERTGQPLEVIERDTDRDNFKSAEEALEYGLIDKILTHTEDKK
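Purified B. subtilis ClpP, 10 microg/mL final in Tris/HCl pH8 with KCl, BSA, glycerol and Tween-20, cleaved an Abz/nitrotyrosine-quenched decapeptide. Fluorescence (ex 320, em 430) was read at 0 and 20 min at room temperature. Delta was normalized to 5.8 microM ADEP and DMSO/no-enzyme controls.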
DRD3 agonist: activates the human D3 dopamine receptor. D3R DiscoveRx beta-arrestin cells, luminescence, 90 min. 0.58% of 410,000 active. AID 652048. max activation, %; in the data active = max activation above about 30%; also: 0% is about no effect
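Agonist-mode cell screen: cells plated at 1500/well and incubated overnight at 37 °C, then exposed to library compounds for 90 min at 37 °C. Detection reagent was added for 30–60 min at room temperature, and luminescence was read.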
GLP1R cytotox: cytotoxicity in counter-screen for GLP-1R inverse agonists; HEK293 cAMP-luciferase reporter cells, luminescence, 24 h; Potency, µM (series often up to 38.3 µM), without a hit: at the top dose activity change, negative = inhibition, hits mostly inhibitors; 0.13% of 410,000 active;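 also: loss of luciferase light is scored as toxicity; potency is read from the fitted curve at half-maximal effect; % is scaled to controls: 0 for no effect and ±100 for the full control effect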
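Cells in DMEM/10% Nu serum/1% pen-strep, 1536-well format. Pre-incubated 12 h, dosed with 23 nL compound, incubated a further 24 h. Luciferase detection, 12 min at room temp, luminescence.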
GLP1R inv ag: GLP-1 receptor (human) inverse agonism. P43220. HEK293 GLP-1R CRE-luciferase, luminescence, 24 h; GLP-1R form is constitutively active. Potency, µM (titrated, usually from 38.3 µM), inactives show at the highest dose activity change, negative = inhibition, usual class: inhibitors. 1.6% of 410,000 active; also: potency is read from the fitted curve at half-maximal effect; % is scaled to controls: 0 for no effect and ±100 for the full control effect; nearly all actives have a fitted effect of over 55% in size
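Using stably transfected HEK293 (constitutively active GLP-1R, cAMP-luciferase reporter), compounds were incubated 24 hr and luciferase measured by luminescence.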
DRD3 antagonist: D3 dopamine receptor (human) antagonism | 2.5% of 360,000 active | AID 652054 | D3R cells, DiscoveRx beta-arrestin luminescence, antagonist mode; active compounds read low | max response, negative = inhibition, %; in the data active = max response below about -50%; inconclusive = no clear call, values can overlap the other calls; also: % is scaled to controls: 0 for no effect and ±100 for the full control effect
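Cells plated overnight at 1500 cells/well, then exposed to library compounds with dopamine controls for 90 minutes at 37 degrees C. DiscoveRx reagent added for 30–60 minutes at room temperature; luminescence read, quantitative HTS format.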
* marks the source's active call; other numbers are inactive results; [ ] = another dose, or the depositor's remark. Sampled rows, rich in hits. Any-hit rate of the full collection: about 5.7%. Unless noted, calls follow the shape of the dose curve; as a rule, active = well fitted curve in the direction sought with a large enough effect; inconclusive = small, poorly fitted or top-dose-only effect, or another doubt; inactive = no such curve, though single readings can be large; an effect the other way counts as inactive or inconclusive.

How did COc1cccc(C(=O)NC2CC3CCCC(C2)N3CC(=O)Nc2ccccc2)c1 (stereo not given) do in these assays?
GLP1R ag: -1%; ClpP mod: -1%; DRD3 agonist: -3; GLP1R cytotox: -29%; GLP1R inv ag: inconclusive; DRD3 antagonist: -59*

How did CN(C(=O)CSc1nc2ccc(NC(=O)c3cccc(F)c3)cc2s1)c1ccccc1 do in these assays?
ClpP mod: inconclusive; DRD3 agonist: 3; GLP1R cytotox: inconclusive; GLP1R inv ag: 5.6µM*

How did Cc1ccc(CNC(=O)Cn2ccn(-c3ccc(C)c(C)c3)c(=O)c2=O)cc1 do in these assays?
ClpP mod: inconclusive; DRD3 agonist: 20; GLP1R cytotox: -11%; GLP1R inv ag: -13%

What do the screens show for `COc1cc(C#Cc2c(-c3cncn3C)n(C)c3ccc(-c4ccc5cc[nH]c5c4)cc23)cc(OC)c1`?
GLP1R ag: 7%; ClpP mod: 4%; DRD3 agonist: 2; GLP1R cytotox: 0%; GLP1R inv ag: inconclusive; DRD3 antagonist: 0

How did CN1CCN(C(=O)c2ccc(S(=O)(=O)N(C)c3ccccc3)cc2)CC1 do in these assays?
GLP1R ag: -1%; ClpP mod: -3%; DRD3 agonist: 2; GLP1R cytotox: inconclusive; GLP1R inv ag: -13%; DRD3 antagonist: 5

What do the screens show for `CCOC(=O)/C(=N\Nc1cc(Cl)ccc1Cl)N1CC(C)OC(C)C1` (stereo not given)?
GLP1R ag: 3%; ClpP mod: -1%; DRD3 agonist: 2; GLP1R cytotox: 6%; GLP1R inv ag: 1%; DRD3 antagonist: 18

Results for COc1ccccc1NC(=O)c1ccc2c(c1)OCO2 ?
GLP1R ag: 23%; DRD3 agonist: 3; GLP1R cytotox: -5%; GLP1R inv ag: 15%; DRD3 antagonist: 19

Results for COc1cccc(N2CCN(C(=O)c3cc4c(=O)n(Cc5ccco5)ccc4nc3C)CC2)c1 ?
ClpP mod: -11%; DRD3 agonist: -1; GLP1R cytotox: 3%; GLP1R inv ag: 6%

Results for COc1ccc(Cl)cc1NS(=O)(=O)c1ccc(OC)c(OC)c1 ?
GLP1R ag: -8%; ClpP mod: -3%; DRD3 agonist: -7; GLP1R cytotox: 2%; GLP1R inv ag: -2%; DRD3 antagonist: -20

What do the screens show for `C=CCNc1oc(-c2cccc(Cl)c2)nc1C#N`?
GLP1R ag: 4%

Results for CCC(C(=O)Nc1cc(-c2nc3cccnc3s2)ccc1C)c1ccccc1 (stereo not given) ?
ClpP mod: 35µM*; DRD3 agonist: 9; GLP1R cytotox: 2%; GLP1R inv ag: 8%

What do the screens show for `COc1ccc(Cl)cc1NC(=O)N1CCN(C2CCCCC2)CC1`?
GLP1R ag: 20%; ClpP mod: 0%; DRD3 agonist: -44; GLP1R cytotox: -14%; GLP1R inv ag: inconclusive; DRD3 antagonist: -57*

What do the screens show for `CO[C@H]1C[C@@H]2CC[C@@H](C)[C@@](O)(O2)C(=O)C(=O)N2CCCC[C@H]2C(=O)O[C@H]([C@H](C)C[C@@H]2CC[C@@H](OC(=O)C(C)(CO)CO)[C@H](OC)C2)CC(=O)[C@H](C)/C=C(\C)[C@@H](O)[C@@H](OC)C(=O)[C@H](C)C[C@H](C)/C=C/C=C/C=C/1C`?
GLP1R ag: -4%; DRD3 agonist: -4

What do the screens show for `Cc1n[nH]c2ccc(Br)cc2c1=O`?
GLP1R ag: -6%; ClpP mod: -3%; DRD3 agonist: 2; GLP1R cytotox: 3%; GLP1R inv ag: 1%; DRD3 antagonist: 24

How did Cc1cc(Cl)ccc1NC(=S)Nc1ccccn1 do in these assays?
GLP1R ag: -5%; ClpP mod: 3%; DRD3 agonist: -11; GLP1R cytotox: inconclusive; GLP1R inv ag: inconclusive; DRD3 antagonist: -30

What do the screens show for `COCCNC(=O)C(=O)NCC(c1cccnc1)N1CCN(c2ccccc2OC)CC1` (stereo not given)?
ClpP mod: -1%; DRD3 agonist: -8; GLP1R cytotox: 3%; GLP1R inv ag: 10%

What do the screens show for `O=S(=O)(c1ccc(Cl)s1)N1CCN(Cc2ccccc2)CC1`?
GLP1R ag: 0%; ClpP mod: 1%; DRD3 agonist: -10; GLP1R cytotox: 0%; GLP1R inv ag: inconclusive; DRD3 antagonist: -59*

What do the screens show for `O=C(NCC(c1ccc(F)cc1)N1CCOCC1)c1c(F)cccc1F` (stereo not given)?
GLP1R ag: 12%; DRD3 agonist: 3; GLP1R cytotox: -10%; GLP1R inv ag: 14%; DRD3 antagonist: 4

Results for Cc1cccc(N2CCN(C(=O)c3ccc4c(c3)OCCO4)CC2)c1C ?
GLP1R ag: 0%; ClpP mod: 0%; DRD3 agonist: -9; GLP1R cytotox: 14%[7.66 µM]; GLP1R inv ag: -29%[7.66 µM]; DRD3 antagonist: -15

How did Cc1ccc(Cn2c(C(C)NC(=O)c3ccccc3)nc3ccccc32)cc1 (stereo not given) do in these assays?
ClpP mod: 0%; DRD3 agonist: -18; GLP1R cytotox: -9%; GLP1R inv ag: inconclusive

Results for Clc1ccccc1-c1nnc(SCc2nc(-c3ccccc3)no2)n1-c1ccccc1 ?
ClpP mod: 0%; DRD3 agonist: 6; GLP1R cytotox: -7%; GLP1R inv ag: 10µM*

What do the screens show for `CCOc1ccc(C(O)(c2ccccc2OC)C(CN2CCCC2)c2ccccc2)cc1` (stereo not given)?
GLP1R ag: -3%; ClpP mod: 1%; DRD3 agonist: -2; GLP1R cytotox: -14%; GLP1R inv ag: inconclusive; DRD3 antagonist: -2

What do the screens show for `Cc1ccc(NCc2nnc(SCCN3CCCCC3)n2CC2CCCO2)cc1Cl` (stereo not given)?
GLP1R ag: -2%; ClpP mod: 1%; DRD3 agonist: -8; GLP1R cytotox: 7%; GLP1R inv ag: inconclusive; DRD3 antagonist: -51*

Results for CS(=O)(=O)c1ccc([C@@H](O)[C@@H](CO)NC(=O)C(Cl)Cl)cc1 ?
GLP1R ag: 10%; ClpP mod: -1%; DRD3 agonist: -25; GLP1R cytotox: -2%; GLP1R inv ag: 5%; DRD3 antagonist: -51*

Results for O=C(NNc1ccccc1)C(=O)NNS(=O)(=O)c1ccc([N+](=O)[O-])cc1 ?
GLP1R ag: 0%; DRD3 agonist: -2; GLP1R cytotox: inconclusive; GLP1R inv ag: 3.2µM*; DRD3 antagonist: -5

What do the screens show for `CCN(Cc1ccc2c(c1)OCO2)C(=O)CSc1nc(C)nc2sc(C)c(C)c12`?
GLP1R ag: 1%; ClpP mod: -2%; DRD3 agonist: 40*; GLP1R cytotox: -7%; GLP1R inv ag: 3%; DRD3 antagonist: 60

Results for C=C(C)CCC(C)N1CCC(n2nccc2NC(=O)CCOc2ccccc2)CC1 (stereo not given) ?
GLP1R ag: 7%; ClpP mod: -2%; DRD3 agonist: -2; GLP1R cytotox: -14%; GLP1R inv ag: 5µM*; DRD3 antagonist: -3
